Inconclusive results are not listed. Unmarked numbers belong to inactive results. Activity calls are given as the source filed them. Calls follow the shape of the dose curve; as a rule, active = well fitted cell-killing curve with a large enough effect; inconclusive = small, poorly fitted or top-dose-only effect, or effect the other way; inactive = no such curve, though single readings can be large or run the other way. Non-standard residues stand in square brackets, D forms with d. Residues, ends and D or L forms follow the SMILES beside them. *: point of attachment. Sta = CC(C)C[C@H](N)[C@@H](O)CC(=O)O; Isovaleryl = CC(C)CC(=O)*
Assay: Quantitative High-Throughput drug screen in 47 multiple myeloma cell lines against the NCATS MIPE library collection: KMS11_JCRBsus cell viability assay (AID 1919873); also: nearly all actives have a fitted effect of over 50% in size
Conditions: KMS11 myeloma viability, CellTiter-Glo ATP luminescence, 48 h; series mostly up to 45.8 µM; viability (% of control): at the top concentration
Excerpt: PI: Beverly A. Mock Ph.D.
Laboratory of Cancer Biology and Genetics,
Center for Cancer Research, National Cancer Institute,
National Institute of Health, Bethesda, Maryland
Drug resistance and disease progression are common in multiple myeloma (MM) patients, underscoring the need for new therapeutic combinations. […] We hypothesized that effective combinations would reduce MYC expression and enhance p16 activity. […] These preclinical data identify potentially useful drug combinations for evaluation in drug-resistant MM and reveal potential mechanisms of combined drug sensitivity.
Described herein is the primary MIPE qHTS used to cherrypick compounds. Validated compounds were then further tested for potential synergistic activiy.
[1] Peat TJ, Gaikwad SM, Dubois W, Gyabaah-Kessie N, Zhang S, Gorjifard S, Phyo Z, Andres M, Hughitt VK, Simpson RM, Miller MA, Girvin AT, Taylor A, Williams D, D'Antonio N, Zhang Y, Rajagopalan A, Flietner E, Wilson K, Zhang X, Shinn P, Klumpp-Thomas C, McKnight C, Itkin Z, Chen L, Kazandijian D, Zhang J, Michalowski AM, Simmons JK, Keats J, Thomas CJ, Mock BA. Drug combinations identified by high-throughput screening promote cell cycle transition and upregulate Smad pathways in myeloma. Cancer Lett. 2023 Aug 1;568:216284. doi: 10.1016/j.canlet.2023.216284. Epub 2023 Jun 24. PMID: 37356470; PMCID: PMC10408729.
SEQUENCE No. (e.g., 1, 2, 3, etc.); […] (e.g., Cells, Incubation, Reagent, etc.); VALUE and DESCRIPTION.
1; Cells; 5 uL; white, solid bottom 1536-well Greiner assay plate.
2; Compounds; 23 nL; Kalypsis pin tool (Wako USA) equipped with a 1536-well pin head to transfer to the assay plates.
3; Incubation; 48 hours; 37C incubation.
4; Reagent;5uL; CellTiter Glo (Promega).
5; Detector; 425V; Luminescence; Viewlux PerkinElmer.
NOTES (numbers refer to Sequence numbers above)
1. The cell-based screening methods employed in this study were like those previously published. Briefly, the corresponding myeloma cell lines were screened in 1,536-well plates with 500 cells, 5-uL per well for inhibition of cell viability (assessed by measuring ATP levels with CellTiterGlo).
2. NCATS MIPE 4.0 library of approved and investigational drugs were added using the Kalypsis pin tool. Wells treated with DMSO only for 100% viability and media only for 0% viability were used as controls.
3. The assay plates were covered and incubated for 48 hours in a 37C, 5% CO2 incubator with controlled humidity.
4. After 48 hours, CellTilter-GloTM luminescent substrate mix (Promega) reagent was added to the assay plate and plates we incubated for 5 min at room temperature.
5. Signal was measured as median relative luminescence units on a ViewLux (PerkinElmer) multiplate reader.
[1] Heske CM, Davis MI, Baumgart JT, Wilson K, Gormally MV, Chen L, Zhang X, Ceribelli M, Duveau DY, Guha R, Ferrer M, Arnaldez FI, Ji J, Tran HL, Zhang Y, Mendoza A, Helman LJ, Thomas CJ. Matrix Screen Identifies Synergistic Combination of PARP Inhibitors and Nicotinamide Phosphoribosyltransferase (NAMPT) Inhibitors in Ewing Sarcoma. Clin Cancer Res. 2017 Dec 1;23(23):7301-7311. doi: 10.1158/1078-0432.CCR-17-1121. Epub 2017 Sep 12. PMID: 28899971; PMCID: PMC6636827.
Potency is read from the fitted curve at half-maximal effect.

Row | Structure (SMILES) | viability (% of control) [%] | Potency
1 | Nc1ccc(S(N)(=O)=O)cc1 | 107 | –
2 | Nc1ncn([C@H]2C[C@H](O)[C@@H](CO)O2)c(=O)n1 | – | 0.59 µM (active)
3 | COc1c(O)cc2c(c1O)[C@@H]1O[C@H](CO)[C@@H](O)[C@H](O)[C@H]1OC2=O | 89.4 | –
4 | COC1=C(OC)C(=O)C(CCCCCCCCCCO)=C(C)C1=O | – | 14.8 µM (active)
5 | O=C(CS(=O)Cc1ccco1)NCC=CCOc1cc(CN2CCCCC2)ccn1 (stereo not given) | 95.1 | –
6 | COc1ccccc1N1CCN(CCN(C(=O)C2CCCCC2)c2ccccn2)CC1 | 82.9 | –
7 | O=Nc1c(-c2c(O)[nH]c3cc(Br)ccc23)[nH]c2ccccc12 | – | 3.72 µM (active)
8 | Cc1cccc(C)c1OCC(=O)N[C@@H](Cc1ccccc1)[C@@H](O)C[C@H](Cc1ccccc1)NC(=O)[C@H](C(C)C)N1CCCNC1=O | – | 20.9 µM (active)
9 | O=c1c(O)c(-c2ccc(O)cc2O)oc2cc(O)cc(O)c12 | 98.1 | –
10 | Nc1ccn([C@@H]2O[C@H](CO)[C@@H](O)C2O)c(=O)n1 (stereo not given in full) | – | 14.8 µM (active)
11 | CC(C)CC(=O)N[C@H](C(=O)N[C@H](C(=O)N[C@@H](CC(C)C)[C@@H](O)CC(=O)N[C@@H](C)C(=O)N[C@@H](CC(C)C)[C@@H](O)CC(=O)O)C(C)C)C(C)C (Isovaleryl-VV[Sta]A[Sta]-OH) | 115 | –
12 | CC(=O)N1CCN(c2ccc(OC[C@H]3CO[C@](Cn4ccnc4)(c4ccc(Cl)cc4Cl)O3)cc2)CC1 | – | 18.7 µM (active)
13 | CC1(C)CCC(C)(C)c2cc(NC(=O)c3ccc(C(=O)O)cc3)ccc21 | – | 4.18 µM (active)
14 | NC(=NCc1ccccc1)NC(=O)c1nc(Cl)c(N)nc1N | 97.6 | –
15 | CCN(CC)CCOc1ccc(Nc2ncc3cc(-c4c(Cl)cccc4Cl)c(=O)n(C)c3n2)cc1 | – | 0.0418 µM (active)
16 | COc1cc2c(cc1OC)C1CC(=O)C(CC(C)C)CN1CC2 (stereo not given) | 107 | –
17 | CCC(C)(Oc1ccc(C2(c3ccc(OC(C)(CC)C(=O)O)cc3)CCCCC2)cc1)C(=O)O (stereo not given) | 103 | –
18 | O=C1c2ccccc2-c2n[nH]c3cccc1c23 | 84.9 | –
19 | CN(C)C(=O)[C@H](O)[C@H](Cc1ccccc1)NC(=O)c1cc2cc(Cl)ccc2[nH]1 | – | 16.6 µM (active)
20 | Cc1c(C(=O)NN2CCCCC2)nn(-c2ccc(Cl)cc2Cl)c1-c1ccc(Cl)cc1 | – | 23.5 µM (active)

Row | Structure (SMILES) | viability (% of control) [%] | Potency
21 | O=C(O)c1cccc(-c2noc(-c3ccccc3F)n2)c1 | 78.9 | –
22 | Cc1nc(-c2ccc(OCC(C)C)c(C#N)c2)sc1C(=O)O | 107 | –
23 | C[C@H](Cn1cnc2c(N)ncnc21)OCP(=O)(O)O | 122 | –
24 | Nc1nc(N)c(N=O)c(OCC2CCCCC2)n1 | – | 6.62 µM (active)
25 | CCN(CCO)CCCC(C)Nc1ccnc2cc(Cl)ccc12 (stereo not given) | 113 | –
26 | Oc1ccc2ccccc2c1SSc1c(O)ccc2ccccc12 | – | 13.2 µM (active)
27 | Nc1nc(Cl)nc2c1ncn2[C@H]1C[C@H](O)[C@@H](CO)O1 | – | 5.26 µM (active)
28 | O=c1oc2cc(O)ccc2s1 | 101 | –
29 | C=C(c1ccc(C(=O)O)cc1)c1cc2c(cc1C)C(C)(C)CCC2(C)C | 114 | –
30 | NC(=O)Cc1cccc(C(=O)c2ccccc2)c1N | 85.1 | –
31 | O=C(NC(Cc1cc(=O)[nH]c2ccccc12)C(=O)O)c1ccc(Cl)cc1 (stereo not given) | 118 | –
32 | CS(=O)(=O)OCCCCOS(C)(=O)=O | 105 | –
33 | O=C(O)c1cc(=O)c2c(OCC(O)COc3cccc4oc(C(=O)O)cc(=O)c34)cccc2o1 | 72.4 | –
34 | C[C@H](Cc1ccc(O)c(O)c1)[C@@H](C)Cc1ccc(O)c(O)c1 | – | 18.7 µM (active)
35 | O=C(c1ccccc1)c1ccc2n1CCC2C(=O)O (stereo not given) | – | 13.2 µM (active)
36 | COc1cc2c(N3CCN(C(=O)Nc4ccc(OC(C)C)cc4)CC3)ncnc2cc1OCCCN1CCCCC1 | – | 26.4 µM (active)
37 | Cc1ccc(C)c(OCCCC(C)(C)C(=O)O)c1 | 112 | –
38 | N=C(N=C(N)N)N1CCOCC1 | 77.8 | –
39 | CCCc1cc(=O)[nH]c(=S)[nH]1 | 117 | –
40 | O=C(OC1C[C@H]2CC[C@@H](C1)[N+]21CCCC1)C(O)(c1ccccc1)c1ccccc1 (stereo not given in full) | 110 | –

Source: PubChem BioAssay (NCATS)
